From PubChem BioAssay
A selection: hits, their analogues and other compounds. The true share with any hit is near 7.9%.
LASV entry inh = blocks Lassa virus binding to or entry into cells. Lassa virus pseudotype entry inhibition, cell reporter. Potency, µM (titrated, usually from 37.9 µM), inactives show at the top dose activity change, negative = inhibition, most hits filed as inhibitors. 300,000 compounds, 1.2% hits. AID 540256; calls by dose curve; tested in HEK293 cells; further: potency means the concentration at half of the fitted maximal effect; on the % scale 0 is the no-effect control and ±100 the full control effect; nearly all actives have a fitted effect of over 50% in size
FMDV inh = foot and mouth disease virus antiviral activity; FMDV antiviral cell-based qHTS; Potency, µM (titrated, usually from 57.9 µM), for inactives: top-dose activity change, negative = inhibition, hits mostly inhibitors; 410,000 compounds, 1.2% hits; AID 1159524; calls by dose curve; tested in HEK293T cells; further: read-out not given here; potency means the concentration at half of the fitted maximal effect; on the % scale 0 is the no-effect control and ±100 the full control effect; nearly all actives have a fitted effect of over 45% in size
Marburg entry inh = blocks Marburg virus binding to or entry into cells; Marburg virus pseudotyped entry inhibition, cell reporter; Potency, µM (doses to about 37.8 µM), for inactives: at the top dose activity change, negative = inhibition, hits mostly inhibitors; 300,000 compounds, 1.8% hits; AID 540276; calls by dose curve; tested in HEK293 cells; further: potency means the concentration at half of the fitted maximal effect; on the % scale 0 is the no-effect control and ±100 the full control effect
HCMV antiviral = blocks human cytomegalovirus replication; HFF cells, HCMV-luciferase reporter, 72 h; stronger effect = lower value; activity change, negative = inhibition, % at 57.5 µM; 410,000 compounds, 4.5% hits; in the data active means activity change below about -60%; inconclusive means no clear call, values can overlap the other calls; inactive means above about -39%; further: on the % scale 0 is the no-effect control and ±100 the full control effect
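Luciferase read-out from HCMV-luciferase-infected HFFs (MOI 1 PFU/cell) 72 h post infection at 37C; compounds added after 16 h cell attachment; activity normalized between buffer-only basal and Salinomycin (10uM) inhibitor controls.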
HCV inhibitor = blocks hepatitis C virus | Huh7.5.1 HCVcc-Cre infection, luciferase reporter, 44 h | Potency, µM (top dose mostly 41.8 µM), for inactives: top-dose activity change, negative = inhibition, most hits filed as inhibitors | 340,000 compounds, 3.4% hits | AID 651820; further: potency means the concentration at half of the fitted maximal effect; on the % scale 0 is the no-effect control and ±100 the full control effect
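Cells seeded at 1,000/well and cultured 4 h, then compounds added followed by HCVcc-Cre virus (~0.5 moi). After 44 h further culture, luciferase substrate was added, plates held 15 min at room temperature, and luminescence read for 15 sec.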
HCV confirm = confirmation of hepatitis C virus inhibitors | shares compounds with HCV inhibitor | HCVcc-Cre infectious virus cell assay, luciferase, inhibition | Potency, µM (doses to about 41.8 µM), for the others: top-dose activity, negative = inhibition, most hits filed as inhibitors | 640 compounds, 78% hits; further: potency means the concentration at half of the fitted maximal effect; nearly all actives have a fitted effect of over 80% in size
HCV cytotox = toxic to HCV host cells, flagging false HCV inhibitors; shares compounds with HCV inhibitor; HCV host cell line cytotoxicity counterscreen; Potency, µM (doses to about 41.8 µM), for the others: at the highest dose activity change, negative = cytotoxicity, actives largely listed as inhibitors; 640 compounds, 22% hits; AID 720576;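 further: potency means the concentration at half of the fitted maximal effect; 44 h compound exposure; on the % scale 0 is the no-effect control and ±100 the full control effect; nearly all actives have a fitted effect of over 55% in size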
The depositor's hits bear a star; ? = inconclusive; . = no result given; [ ] = another dose, or the depositor's remark. Unless noted, the call rests on the fitted dose curve; in most records, active means well fitted curve in the direction sought with a large enough effect; inconclusive means small, poorly fitted or top-dose-only effect, or another doubt; inactive means no such curve, though single readings can be large; an effect the other way counts as inactive or inconclusive.

SMILES	LASV entry inh	FMDV inh	Marburg entry inh	HCMV antiviral	HCV inhibitor	HCV confirm	HCV cytotox
CN1CCN(c2ccc([N+](=O)[O-])c3no[n+]([O-])c23)CC1	0.316µM*	5.01µM*	0.562µM*	-97.9*	2.24µM*	22.3µM*	22.3µM*
Cc1cccc(CS(=O)(=O)c2ncc(Cl)c(C(=O)Nc3c(C)cccc3C)n2)c1	.	-10.7%	.	?	6.31µM*	9.95µM*	28µM*
COc1ccc(C(=O)c2ccc(N(C)C)cc2)c2ccccc12	?	.	?	-76.9*	?	-22.4%	-18.8%
COc1ccc2ccccc2c1CN1CCc2nnc(CNC(=O)c3cccc(F)c3)n2CC1	.	-5.5%	.	.	.	.	.
CCOC(=O)C(CC)n1nnc2sc(-c3ccccc3)cc2c1=O (stereo not given)	?	-4.1%	24.6%[46.1 µM]	-36.4	.	.	.
CC(=O)Nc1ccc(-c2csc(N/N=C(/C)c3ccccc3)n2)cc1	?	?	?	-9.6	1.26µM*	6.28µM*	-22.3%
O=C(Nc1ccc(F)cc1F)N1CCCN(c2ccc(C(F)(F)F)cn2)CC1	-11.1%	?	?	-36.9	5.01µM*	5.6µM*	7.91µM*
O=[N+]([O-])c1ccc(CN2CCCCCC2)cc1	?	-1.7%	11.6%	13.0	-3.0%	.	.
CN1CCN(CC(O)Cn2c3ccccc3c3ccccc32)CC1 (stereo not given)	.	-8.5%	.	-30.3	?	.	.
O=[N+]([O-])c1ccc(S(=O)(=O)CC(CN2CCCCC2)N2CCCCC2)cc1 (stereo not given)	5.17µM*	17.8µM*	4.61µM*	-24.5	4.47µM*	11.2µM*	19.9µM*
CC(C)CN(C(=O)CCCOc1ccc(Cl)cc1Cl)c1c(N)n(Cc2ccccc2)c(=O)[nH]c1=O	?	-25.3%	?	-35.8	?	11.2µM*	81.5%
O=S(=O)(/C(=C\c1ccc(C(F)(F)F)cc1)c1nc2ccccc2[nH]1)c1ccccc1	3.55µM*	11.2µM*	3.98µM*	.	1.41µM*	7.91µM*	-97.1%
CCCCOn1c(C)c(C(C)=O)c2c3no[n+]([O-])c3ccc21	5.7%	-15.8%	-18.1%[46.1 µM]	-17.1	-10.2%	.	.
CN1CCN(CC#CCn2c3ccccc3c3ccccc32)CC1	?	9.4%	?	-4.0	3.98µM*	7.05µM*	12.6%
CC(Nc1cc(N2CCNCC2)ccc1[N+](=O)[O-])c1ccccc1 (stereo not given)	-3.8%	-3.2%	?	-17.9	3.55µM*	?	55.3%
COc1ccc2c(c1)CCc1c-2nc2ccccc2c1N1CCOCC1	-28.4%	13.6%	?	22.0	4.47µM*	-21.4%	-50.5%
CCS(=O)(=O)N1CCN(c2ccc([N+](=O)[O-])c(NC(C)c3ccccc3)c2)CC1 (stereo not given)	?	-23.4%	?	?	?	.	.
N=c1oc2ccccc2cc1C(=O)Nc1ccccc1	?	-45.4%	?	88.8	7.0%	.	.
O=S(=O)(c1ccccc1)N1CCN(C(=S)NC2CCCC2)CC1	21.4%	-9.1%	-14.3%	-22.4	8.5%	.	.
CCC(CC)NC(=O)CSc1ccc(S(=O)(=O)N2CCCCC2)cn1	9.4%	-12.4%	-0.3%	?	2.2%	.	.
C[C@H]1Cn2cnc(C(=O)Nc3ccc(CNC(=O)OC(C)(C)C)cc3)c2C(=O)N1	.	-13.9%	.	-18.1	.	.	.
COc1ccc([N+](=O)[O-])cc1NC(=O)c1ccco1	.	-17.0%	5.3%[46.1 µM]	-23.6	?	?	17.7%
CCOC(=O)c1ccc(NC(=O)c2cc(=O)c3ccc(C)c(C)c3o2)cc1	15.0%[46.1 µM]	-4.7%	0.4%[46.1 µM]	9.9	.	.	.
Oc1ccc(N=Cc2ccc(-c3cccs3)s2)cc1	?	2.7%	?	-21.2	-25.7%	.	.
CC1CN(C)C(C)c2c1oc1ccc([N+](=O)[O-])cc21 (stereo not given)	1.1%	-2.8%	10.6%[14.2 µM]	19.5	?	25µM*	23.1%
SMILES	LASV entry inh	FMDV inh	Marburg entry inh	HCMV antiviral	HCV inhibitor	HCV confirm	HCV cytotox
COc1cccc(C(=O)Oc2c(CN3CCOCC3)cc(Cl)c3cccnc23)c1	?	?	8.2µM*	-78.3*	4.47µM*	?	?
CCCCCn1c(=O)c(C(=O)NCc2ccco2)c(O)c2ccccc21	-12.3%	-19.1%	-4.6%[46.1 µM]	-28.6	?	25µM*	?
CN1CCc2c(sc(NC(=O)c3ccc([N+](=O)[O-])o3)c2C(N)=O)C1	?	-5.6%	?	-103.8*	3.98µM*	14.1µM*	?
CN(C)c1ncc2ncc(=O)n(Cc3cccs3)c2n1	.	-23.1%	.	.	.	.	.
C/C(=N\NC(=O)C1COc2ccccc2O1)c1ccccn1 (stereo not given)	11.2µM*	-3.4%	?	-102.2*	4.47µM*	11.2µM*	?
Cc1cnc(C(=O)N2CCN(c3ccc(C(F)(F)F)cn3)CC2)cn1	-2.0%	-22.3%	?	-11.9	2.9%	.	.
CC(C)=CCC/C(C)=C/CNC(=O)C[C@H]1C[C@H](C(=O)N2CCCCC2)[C@@]2(C)c3[nH]c4cc(CCC(=O)N(C)C)ccc4c3CCN2C1=O	.	0.0%	.	.	7.94µM*	25µM*	?
c1ccc(-c2n[nH]c3c2oc2ccccc23)cc1	.	42.2%	.	.	.	.	.
CNC(=S)Nc1ccc(N2CCN(c3ccc(C(F)(F)F)cn3)CC2)nc1	0.0%[46.1 µM]	-25.0%	13.9%[46.1 µM]	?	2.51µM*	4.99µM*	?
O=C(Cc1ccc(NC(=O)C2CCCN(C(=O)CCc3ccccc3)C2)cc1)Nc1cccc(C(=O)N2CCCC2)c1 (stereo not given)	.	?	.	-16.7	-21.9%[8.37 µM]	.	.
Cc1cc(=O)n2c3ccccc3n(CC(O)CN3CCCC3)c2c1C#N (stereo not given)	?	.	-28.0%	?	2µM*	12.5µM*	-21.7%
CC(=O)N1CCN(Cc2nc3cc(NC(=O)c4ccc(Cl)cc4)ccc3n2C)CC1	-17.3%	?	-18.9%	-80.3*	3.55µM*	14.1µM*	22.3µM*
COc1cccc(C2=NN(C(C)=O)C(c3cn(-c4ccccc4)nc3-c3cccs3)C2)c1 (stereo not given)	1.8%[46.1 µM]	-5.0%	-2.0%[46.1 µM]	2.7	.	.	.
CCOc1ncccc1C(=O)OCC(=O)c1cc(OC)c(OC)c(OC)c1	21.2%	-18.7%	9.4%[46.1 µM]	-0.9	-10.7%	.	.
COC(=O)c1nn2c(C(F)(F)F)cc(-c3ccc(Br)o3)nc2c1Br	-27.9%	-26.7%	-5.3%	36.4	5.62µM*	?	-19.1%
Cc1cc(Nc2cccc(Cl)c2)nc2ccc(NC(=O)Cc3c(F)cccc3Cl)cc12	-13.4%[46.1 µM]	-2.8%	.	-39.6	.	.	.
